Compound activity (PubChem BioAssay)
VDR inh: blocks the human vitamin D receptor. P11473. VDR-SRC2-3 peptide fluorescence polarization, 2 h. Potency, µM, without a hit: max response, negative = inhibition, hits mostly inhibitors. hit rate 0.93% among 400,000. AID 504847; note: potency is the fitted concentration of half-maximal effect; % is set by controls: 0 for no effect and ±100 for the full control effect
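Inhibition of the VDR/SRC2-3 peptide interaction is quantified by fluorescence polarization. Compounds (23 nl, pintool) incubate with the reagents for 2 hours at ambient room temperature.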
PLK1 PBD block: PLK1 (human) polo-box domain binding inhibition; Plk1 PBD binding of FITC phosphopeptide, fluorescence polarization; Potency, µM, inactives show max response, negative = inhibition, actives largely listed as inhibitors; hit rate 2.8% among 360,000; note: potency is the fitted concentration of half-maximal effect; series mostly up to about 57 µM; % is set by controls: 0 for no effect and ±100 for the full control effect; nearly all actives have a fitted effect of over 65% in size
TSHR antagonist: blocks TSH signaling through the human TSH receptor; P16473; TSHR-expressing cells, TSH-stimulated cAMP HTRF, 2 h; active compounds read low; activity change, negative = inhibition, % at 11.5 µM; hit rate 0.2% among 330,000;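 active = activity change below a set negative limit, meaning inhibition stronger than a set level, cut at about -70% in these data; inconclusive = activity change between two set negative limits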; note: % is set by controls: 0 for no effect and ±100 for the full control effect
Target sequence (P16473 whole entry, looked up): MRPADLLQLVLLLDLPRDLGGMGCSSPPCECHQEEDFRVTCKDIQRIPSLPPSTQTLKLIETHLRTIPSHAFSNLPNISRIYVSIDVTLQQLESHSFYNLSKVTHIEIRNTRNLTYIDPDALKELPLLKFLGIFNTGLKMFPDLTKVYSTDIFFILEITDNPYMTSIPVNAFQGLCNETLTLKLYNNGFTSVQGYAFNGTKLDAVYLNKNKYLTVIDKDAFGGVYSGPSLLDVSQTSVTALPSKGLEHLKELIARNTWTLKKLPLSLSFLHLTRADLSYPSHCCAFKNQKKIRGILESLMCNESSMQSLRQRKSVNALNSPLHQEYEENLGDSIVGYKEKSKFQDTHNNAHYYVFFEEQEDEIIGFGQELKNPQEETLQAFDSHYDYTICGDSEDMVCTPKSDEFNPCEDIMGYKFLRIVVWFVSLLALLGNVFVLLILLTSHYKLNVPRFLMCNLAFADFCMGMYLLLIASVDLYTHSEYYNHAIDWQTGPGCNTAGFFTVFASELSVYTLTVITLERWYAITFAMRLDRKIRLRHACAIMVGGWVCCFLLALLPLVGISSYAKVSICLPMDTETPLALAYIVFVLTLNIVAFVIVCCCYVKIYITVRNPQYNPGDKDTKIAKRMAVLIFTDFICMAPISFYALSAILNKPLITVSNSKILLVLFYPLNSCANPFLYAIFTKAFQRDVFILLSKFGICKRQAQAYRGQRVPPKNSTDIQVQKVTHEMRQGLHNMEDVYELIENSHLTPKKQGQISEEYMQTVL
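Antagonism was scored as loss of TSH-driven cAMP in TSHR cells, stimulated with 4nM TSH (EC80) for 2 hours at 37 deg C and detected by homogeneous HTRF competition immunoassay.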
TSG101-PTAP inh: blocks PTAP/TSG101 interaction to inhibit HIV-1 budding; Q99816; Fluorescence polarization, FITC-PTAP peptide / Tsg101 binding; Potency, µM (top dose mostly 115 µM), without a hit: at the highest dose activity change, negative = inhibition, usual class: inhibitors; 340,000 tested, under 10 active; AID 493005; active = well fitted inhibition curve with a large enough effect in the main read-out, with a control signal flat, not every such curve was filed as active; inconclusive = small, poorly fitted or top-dose-only effect, or effect the other way, or a change in a side signal; inactive = no such curve, though single readings can be large or run the other way; note: potency is the fitted concentration of half-maximal effect; % of control where 0% means no effect
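Compounds were pin-transferred onto Tsg101 binding domain (10 uM final) in HEPES pH 7.5 buffer, then FITC-PTAP peptide was added at 50 nM final. After 20 min at RT, polarization reported peptide displacement across a qHTS concentration series.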
uPA generation: cell surface uPA generation inhibition; cell surface uPA generation assay, qHTS; Potency, µM (top dose mostly 38.3 µM), inactives show at the top dose activity change, negative = inhibition, actives largely listed as inhibitors; hit rate 0.31% among 330,000; AID 540303; active = well fitted inhibition curve with a large enough effect; inconclusive = small, poorly fitted or top-dose-only effect; inactive = no such curve, though single readings can be large or run the other way; tested in mouse RAW 264.7 cells; note: potency is the fitted concentration of half-maximal effect; % is set by controls: 0 for no effect and ±100 for the full control effect; nearly all actives have a fitted effect of over 55% in size
Numbers without * were called inactive; ? = inconclusive; nt = no result given; ! = not confirmed by another sample. In the library only some 3.1% were active in any assay of this set; here they are far more common. Unless noted, calls come from the whole dose curve; as a rule, active = well fitted curve in the direction sought with a large enough effect; inconclusive = small, poorly fitted or top-dose-only effect, or another doubt; inactive = no such curve, though single readings can be large; an effect the other way counts as inactive or inconclusive.

SMILES	VDR inh	PLK1 PBD block	TSHR antagonist	TSG101-PTAP inh	uPA generation
CCCOc1ccc2[nH]cc(C3=CCNCC3)c2n1	-27%	nt	nt	nt	nt
CC(Cc1cccc(C(F)(F)F)c1)NCCCc1ccccc1 (centres undefined)	-5%	nt	nt	nt	nt
COc1cc2c(c(OC)c1OC)-c1ccc(O)cc1C(NC(C)=O)CC2 (centres undefined)	2%	-1%	nt	-5%	-17%
CC1CCCC(C)N1C(=O)CSc1nnc(NC(=O)c2cccs2)s1 (centres undefined)	7%	?	-5	-4%	3%
CCC(C)c1ccc(N2C(=O)NC(=O)/C(=C/c3cccn3CCOc3ccc(C)cc3)C2=O)cc1 (centres undefined)	26%	-27%	-1	?	-9%
CC(C)[C@H](NC(=O)[C@H](CC(=O)O)NC(=O)[C@H](Cc1ccccc1)NC(=O)[C@@H](C)NC(=O)[C@@H](N)Cc1ccc(O)cc1)C(=O)N[C@H](C(=O)NCC(N)=O)C(C)C	9%	nt	nt	nt	nt
O=C(CCN1CCN(c2ccccc2)CC1)c1ccc(Br)cc1	89µM*	8.4µM*	3	-2%	-5%
O=C1NC(=S)NC(=O)C1=Cc1ccc(OCc2ccccc2)cc1	40µM*	2.7µM*	nt	-3%	-3%
CN1C(=O)C(Cc2cccc3ccccc23)C(=O)N(C)C1=O	?	21µM*	11	-4%	2%
CCOP1(=S)Oc2cc3c(cc2C(C(=O)OC)(C(F)(F)F)O1)OCO3 (centres undefined)	79µM*	24µM*	-6	-5%	4%
Oc1cccc[c]1[Hg][Cl]	5µM*	nt	nt	nt	nt
CN1C(=O)NC(=O)/C(=C\c2ccc([N+](=O)[O-])o2)C1=O	?	2.7µM*	6	-7%	-1%
Cc1c2ccncc2c(C)c2c1[nH]c1ccccc12	-10%	-7%	-10	-4%	0.89µM*
O=C(CCN1CC2CCC(CC2)C1)c1cccs1	45µM*	24µM*	nt	-1%	-4%
O=P1(Oc2ccccc2)CC=CC(COC(c2ccccc2)(c2ccccc2)c2ccccc2)O1 (centres undefined)	-16%	nt	nt	nt	nt
CC(=O)c1sc(NC(=O)c2ccco2)nc1-c1ccccc1	-12%	-8%	-6	0%	?
O=C1C(Cl)=C(Cl)C(=O)C(Cl)=C1Cl	0.71µM*	nt	nt	nt	nt
O=C(Nc1ccc(S(=O)(=O)Nc2ccccc2)cc1)c1ccc(CN2CCOCC2)cc1	-10%	4%	-21	-4%	?
N[C@]1(C(=O)O)CC[C@@H](C(=O)O)C1 (racemic)	1%	nt	nt	nt	nt
O=C1NC(=O)N(c2ccccc2)C(=O)/C1=C\c1ccc([N+](=O)[O-])o1	nt	nt	-7	nt	nt
CC[C@]1(O)CC(O[C@@H]2CC(N(C)C)C(O)C(C)O2)c2c(cc3c(c2O)C(=O)c2c(O)cccc2C3=O)C1C(=O)OC (some centres undefined)	32µM*	nt	nt	nt	nt
O=C(NCc1nnc(SCC(=O)N2CCN(c3ccccc3)CC2)o1)c1ccco1	-14%	27µM*	4	-1%	5%
Cc1ccc(NC2C(=O)NC(=O)NC2=O)cc1	14µM*	-26%	nt	-2%	0%
COc1ccc(NC(=S)NC(NC(=O)CF)C(Cl)(Cl)Cl)cc1[N+](=O)[O-] (centres undefined)	-5%	30µM*	-2	0%	7%
CC1=CC(=O)NP(=O)(Oc2ccc3ccccc3c2)N1 (centres undefined)	-10%	6.7µM*	11	-3%	-1%
SMILES	VDR inh	PLK1 PBD block	TSHR antagonist	TSG101-PTAP inh	uPA generation
Cc1ccc(N2C(=O)NC(=O)/C(=C\c3cccn3C(C)(C)C)C2=O)cc1	-8%	?	1	0%	1%
O=C(CF)NC(NC(=S)Nc1cccc([N+](=O)[O-])c1)C(Cl)(Cl)Cl (centres undefined)	-10%	-20%	-1	-5%	-26%
O=C1NC(=O)N(Cc2ccccc2)C(=O)/C1=C\N1CCCc2ccccc21	35µM*	-20%	-12	-1%	-3%
Cc1ccc2c(c1)Cc1c(C(=O)NN3CCCCC3)nn(-c3ccc(Cl)cc3Cl)c1-2	0%	nt	nt	nt	nt
COc1cc(/C=C2\C(=O)NC(=O)N(CCc3ccc(F)cc3)C2=O)ccc1O	?	0.75µM*	-10	-12%	3%
C/C=C1/C[C@@H](C)[C@](O)(CO)C(=O)OCC2=CCN3CC[C@@H](OC1=O)C23 (some centres undefined)	1%	nt	nt	nt	nt
CCOC(=O)c1sc(=NC(=O)c2ccc(C)c(C)c2)n(C)c1C	-22%	27µM*	-2	-1%	-1%
CN1CCN(c2ncc3ncc(=O)n(C)c3n2)CC1	8%	nt	nt	nt	nt
COc1ccc(CN2C(=O)NC(=O)/C(=C/c3ccoc3)C2=O)cc1	-18%	2.4µM*	-6	-2%	16%
COc1ccc(CN2CCCC(C(=O)c3ccc(Cl)cc3)C2)c(OC)c1 (centres undefined)	?	24µM*	6	-2%	1%
Oc1cc[c]([Hg][Cl])cc1	4µM*	nt	nt	nt	nt
C=CCc1cccc(C=Nc2c[nH]c(=O)[nH]c2=O)c1O	-21%	27µM*	3	-1%	1%
C=C1C([C@@H](O)C[C@H](C)C2O[C@@]3(CCCCO3)CC[C@H]2C)OC2CC[C@@]3(CC[C@@H](/C=C/[C@@H](C)C4CC(C)=C[C@]5(O4)O[C@H](C[C@@](C)(O)C(=O)O)CCC5O)O3)OC2[C@@H]1O (some centres undefined)	3%	nt	nt	nt	nt
Cn1cccc1/C=C1/C(=O)NC(=O)N(Cc2ccccc2)C1=O	?	?	-9	-2%	-4%
CCOC(=O)C1(Cc2ccc(Cl)cc2)CCN(C(C)Cc2ccc(O)c(OC)c2)CC1 (centres undefined)	-19%	-2%	-7	1%	?
N#CC(C#N)=Cc1ccc(O)c(O)c1	50µM*	-6%	-24	1%	?
NC1=C([N+](=O)[O-])C(c2ccc3c(c2)OCO3)c2c(c3ccccc3oc2=O)O1 (centres undefined)	-5%	-24%	1	-2%	-6%
CN(C)c1nc(C=C(C#N)C#N)c(Cl)n1-c1ccc(F)cc1	25µM*	15µM*	1	-7%	?
CC1=Nc2ccccc2/C1=C/c1c(O)n(C)c(=O)[nH]c1=O	-14%	?	10	2%	-3%
Cc1cc(/C=C2/C(=O)NC(=O)N(C)C2=O)c(C)n1-c1ccccc1	9%	3%	23	-1%	0%
CC/C=C\C/C=C\C/C=C\C/C=C\C/C=C\CCCC(=O)NCC(=O)O	-1%	nt	nt	nt	nt
CC(C)Oc1ccc(C2C(C#N)=C(N)Oc3c2c(=O)oc2ccccc32)cc1 (centres undefined)	-3%	-5%	0	-4%	0%
